Assay results: the supplement of paper PMC12350171
Where a name gives a salt, the structure may show the parent alone. Unmarked numbers belong to inactive results.

Tests used:
Details in all cases: 20 µM
[1] = tested on: Salmonella enterica typhimurium; assay: growth AUC normalised to DMSO control (fraction of control); higher = less growth inhibition, active = hit call of the paper
Procedure, shortened: (§1)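 Pathogens were passaged twice under anaerobic conditions, then inoculated into pre-reduced mGAM plates at a starting OD578 of 0.01, with compound at 20 μM and 1% DMSO, and sealed with breathable membranes. For Haemophilus parainfluenzae, the medium was supplemented with hemin and NAD. OD578 was read every hour for 24 h in three biological replicates. Growth-curve AUC was calculated by the trapezoidal rule up to the exponential-to-stationary transition and normalised to DMSO controls on the same plate.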

[2] = tested on: Shigella flexneri; assay: as above
Procedure, shortened: as §1

[3] = tested on: Vibrio cholerae; assay: as above
Procedure, shortened: as §1

[4] = tested on: Yersinia pseudotuberculosis; assay: as above
Procedure, shortened: as §1

[5] = tested on: P. vulgatus RND KO; assay: growth AUC normalised to DMSO control (median) (fraction of control); higher = less growth inhibition, active = hit call of the paper
Procedure, shortened: (§2)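 Each strain went through two overnight passages under anaerobic conditions before growth in mGAM in 96-well plates, starting at OD578 0.01, with each compound from the approved-drug library at 20 μM and 1% DMSO. Inside an anaerobic incubator, OD578 was recorded every hour for 24 h. Growth curves were cut off at entry into stationary phase, and the area under the curve was calculated by the trapezoidal rule and normalised to vehicle wells on the same plate. Reported values are medians of three biological replicates.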

[6] = tested on: P. vulgatus WT; assay: as above
Procedure, shortened: as §2

[7] = tested on: S. enterica typhimurium WT; assay: as above
Procedure, shortened: as §2

[8] = tested on: S. enterica typhimurium tolC KO; assay: as above
Procedure, shortened: as §2
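Throughout, for growth AUC normalised to DMSO control (median): active when median AUC fell below 0.1.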

SMILES	growth AUC normalised to DMSO control [1]	growth AUC normalised to DMSO control [2]	growth AUC normalised to DMSO control [3]	growth AUC normalised to DMSO control [4]	growth AUC normalised to DMSO control [5]	growth AUC normalised to DMSO control [6]	growth AUC normalised to DMSO control [7]	growth AUC normalised to DMSO control [8]
CN(C)CCC=C1c2ccccc2COc2ccccc21 [Doxepin hydrochloride]	1	0.977	0.899	0.994	0.976	0.962	0.997	0.977
CCn1nc(C(=O)O)c(=O)c2cc3c(cc21)OCO3 [Cinoxacin]	0.0189 (active)	0.0786 (active)	0.0544 (active)	0.0459 (active)	1	1.01	0.0574 (active)	0.0349 (active)
CC(CCc1ccccc1)NCC(O)c1ccc(O)c(C(N)=O)c1 (stereo unspecified) [Labetalol hydrochloride]	0.969	0.945	0.972	0.988	1	0.988	0.99	0.986
CNCCc1ccccn1 [Betahistine mesylate]	0.997	0.976	0.985	1.01	1	1	1.02	1.01
COc1ccc(Cl)cc1C(=O)NCCc1ccc(S(=O)(=O)NC(=O)NC2CCCCC2)cc1 [Glibenclamide]	0.984	1.02	1.03	1.01	0.953	0.956	1.01	1
CN1CCCN(C(c2ccccc2)c2ccc(Cl)cc2)CC1 (stereo unspecified) [Homochlorcyclizine dihydrochloride]	0.971	0.938	0.861	0.965	0.972	0.984	1	0.956
CCOC(=O)[C@@](C)(N)Cc1ccc(O)c(O)c1 [Methyldopate hydrochloride]	0.999	1.04	1.06	1.02	0.964	1.02	1.01	1.02
CN1CCN(C2=Nc3ccccc3Oc3ccc(Cl)cc32)CC1 [Loxapine succinate]	1	0.992	0.907	1.01	0.612	0.478	1.01	0.96
CC(NCCC(c1ccccc1)c1ccccc1)c1ccccc1 (stereo unspecified) [Fendiline hydrochloride]	1.01	1.02	0.86	0.996	0.978	0.977	1	0.95
CCN1CCCC1CNC(=O)c1cc(S(N)(=O)=O)ccc1OC (stereo unspecified) [Sulpiride]	0.99	1	1.01	1.02	0.992	1.01	1	0.999
N[C@@H](Cc1cc(I)c(Oc2cc(I)c(O)c(I)c2)c(I)c1)C(=O)O [(L) Thyroxine]	1.01	1.02	1.03	1.02	0.994	1.06	1.02	0.983
CCCNC(C)(C)COC(=O)c1ccccc1 [Meprylcaine hydrochloride]	0.996	1.02	1.01	1.01	0.984	1.01	1	0.995
C#C[C@]1(O)CC[C@H]2[C@@H]3CCC4=CC(=O)CC[C@@H]4[C@H]3CC[C@@]21CC [(D-) Norgestrel]	0.98	0.938	0.961	0.979	0.989	0.974	0.998	1
O=C(O)CNC(=O)C(CS)Cc1ccccc1 (stereo unspecified) [Thiorphan]	1.02	1.05	1.08	1.01	0.993	1	0.997	0.995
CC(C(=O)O)c1ccc(-c2ccccc2)c(F)c1 (stereo unspecified) [Flurbiprofen]	0.986	0.98	0.96	0.985	0.994	0.991	0.995	0.977
CN1CCN(C(c2ccccc2)c2ccc(Cl)cc2)CC1 (stereo unspecified) [Chlorcyclizine hydrochloride]	1	0.993	0.927	0.984	0.987	0.963	0.992	0.958
CC(=O)OC[C@H]1O[C@@H]([S-])[C@H](OC(C)=O)[C@@H](OC(C)=O)[C@@H]1OC(C)=O.CCP(CC)CC.[Au+] [Auranofin]	0.877 (active)	1.01	0.67 (active)	0.672 (active)	0.00406 (active)	0.233	0.855	0.862
NC[C@@H]1O[C@@H](O[C@H]2[C@H](O)[C@@H](O[C@H]3O[C@H](CO)[C@@H](O)[C@H](N)[C@H]3O)[C@H](N)C[C@@H]2N)[C@@H](O)[C@H](O)[C@H]1O [Kanamycin A sulfate]	1.01	1.03	1.05	1	1.01	0.992	1.01	1.01
CC(C)(C)C(=O)OCOC(=O)[C@@H]1N2C(=O)[C@@H](/N=C/N3CCCCCC3)[C@H]2SC1(C)C [Pivmecillinam hydrochloride]	0.0179 (active)	0.0752 (active)	0.956	0.0551 (active)	1.01	1.03	0.158	0.145
CC(C)(S)C(N)C(=O)O (racemic) [D,L-Penicillamine]	0.993	0.991	0.996	0.992	1.01	1.01	1.01	1
CC1(C)O[C@@H]2[C@@H](CO[C@@]3(COS(N)(=O)=O)OC(C)(C)O[C@@H]23)O1 [Topiramate]	0.985	1.02	1.02	1.01	0.961	0.967	0.996	0.992
CCN(CC)CCNC(=O)c1cc(Br)c(N)cc1OC [Bromopride]	1.01	1.01	1.01	1	1	1.01	1.01	1.01
O=C(Nc1ccc([N+](=O)[O-])cc1Cl)c1cc(Cl)ccc1O [Niclosamide]	0.995	0.983	0.0756 (active)	0.843 (active)	0.0144 (active)	0.0167 (active)	0.992	0.00688 (active)
CCCOc1cc(N)ccc1C(=O)OCCN(CC)CC [Propoxycaine hydrochloride]	1.02	1.04	1.07	1.02	1.01	1.05	0.997	0.996
COc1ccc(-c2cc(=S)ss2)cc1 [Anethole-trithione]	1.02	1.05	0.91	1.19	1.02	1.04	0.985	0.91
CO/N=C(\C(=O)N[C@@H]1C(=O)N2C(C(=O)O)=C(COC(N)=O)CS[C@H]12)c1ccco1 [Cefuroxime sodium salt]	0.0484 (active)	0.0576 (active)	0.0553 (active)	0.0424 (active)	0.011 (active)	0.0132 (active)	0.342	0.00393 (active)
CC(=O)O[C@H]1C[C@@]2(C)[C@@H](C[C@@H](O)[C@H]3[C@@]4(C)CC[C@@H](O)[C@@H](C)[C@@H]4CC[C@@]32C)/C1=C(\CCC=C(C)C)C(=O)O [Fusidic acid sodium salt]	0.997	0.974	0.927	0.824 (active)	0.0166 (active)	0.0143 (active)	0.989	0.0407 (active)
